Compound activity from PubChem.
NPC1 prom act: activators of NPC1 promoter; Huh7 NPC1 promoter luciferase reporter, 24 h; AID 485313; 320,000 tested, 2.4% active; Potency, µM (doses to about 9.22 µM), most hits filed as activators; also: nearly all actives have a fitted effect of over 60% in size
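Huh7 cells stably carrying NPC1 promoter–luciferase, plated in Opti-MEM with 10% FBS for 2 h, were exposed to compound in DMSO for 24 h at 37 °C; luciferase reagent was added for 10 min and luminescence read.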
SMN2 splice enh: increases expression of the SMN2 splice variant. Potency, µM (titrated, usually from 46.1 µM), hits mostly activators. 210,000 tested, 2.8% active. HEK293 SMN2-luciferase splicing reporter, luminescence, 30-36 h; also: nearly all actives have a fitted effect of over 55% in size
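HEK293 cells carry an SMN2 […]–luciferase reporter in which exon 7 inclusion puts luciferase in frame. Cells were plated 10-12 h before compound addition, then incubated 30-36 h at 37C. ONE-Glo luminescence was read; sodium butyrate at 4.5 mM final served as control.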
ELG1 repair inh: blocks ELG1-dependent DNA repair in HEK293T cells. Potency, µM (titrated, usually from 46.1 µM), usual class: inhibitors. HEK293T ELG1-luciferase reporter, luminescence, 16 h; DNA damage induced by 5-fluorouridine. AID 504467. 330,000 tested, 2.3% active; also: nearly all actives have a fitted effect of over 55% in size
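Cells (2,000 per well) received 5-fluorouridine plus test compound or DMSO and were incubated 16 hr at 37 °C, 5% CO2. Luciferase activity was read by luminescence 30 min after ONE-Glo addition; signal suppression marked inhibition of damage-induced ELG1 function.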
ELG1 genotoxic: induces genotoxicity in HEK293T cells with luciferase-tagged ELG1; Potency, µM (highest dose often 46 µM), hits mostly activators; 330,000 tested, 1.3% active; HEK293T ELG1-luciferase reporter, luminescence, 16 h; also: nearly all actives have a fitted effect of over 60% in size
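After overnight (16 hr) compound treatment at 37 °C, ELG1-luciferase HEK293T cells were lysed with ONE-Glo; luminescence quantified 30 min later at room temperature.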
FLuc counter: inhibits or activates purified firefly luciferase, miR-21 counter-screen; P08659; purified FLuc, Km substrates, luminescence inhibition; Potency, µM (titrated, usually from 57.5 µM), hits mostly inhibitors; 360,000 tested, 6.9% active; AID 588342; also: nearly all actives have a fitted effect of over 55% in size
Target sequence (P08659 whole entry, looked up): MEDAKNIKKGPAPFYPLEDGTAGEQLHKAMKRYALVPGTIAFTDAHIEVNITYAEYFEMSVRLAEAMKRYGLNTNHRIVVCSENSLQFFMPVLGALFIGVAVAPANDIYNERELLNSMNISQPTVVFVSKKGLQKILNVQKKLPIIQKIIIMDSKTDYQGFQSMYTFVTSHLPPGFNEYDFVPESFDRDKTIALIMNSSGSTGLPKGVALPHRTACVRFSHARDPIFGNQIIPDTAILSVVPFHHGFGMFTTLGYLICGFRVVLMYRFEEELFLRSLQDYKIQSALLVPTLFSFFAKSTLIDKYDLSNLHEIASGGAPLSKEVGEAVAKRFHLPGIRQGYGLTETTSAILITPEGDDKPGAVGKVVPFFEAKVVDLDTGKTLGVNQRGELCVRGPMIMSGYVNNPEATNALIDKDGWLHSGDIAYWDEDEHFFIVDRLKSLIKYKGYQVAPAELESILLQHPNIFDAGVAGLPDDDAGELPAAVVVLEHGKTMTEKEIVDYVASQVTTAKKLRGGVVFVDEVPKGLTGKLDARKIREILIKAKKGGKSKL
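Purified P. pyralis luciferase, 10 nM final, with Km-level 10 uM D-luciferin and 10 uM ATP in 50 mM Tris acetate pH 7.5, 10 mM Mg acetate, 0.01% Tween-20, 0.05% BSA; 6-point qHTS titration about 60 µM downward; luminescence read.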
Rab9 prom act: Rab9 promoter activation; Huh7 Rab9 promoter-luciferase reporter, luminescence, 24 h; Potency, µM (titrated, usually from 9.22 µM), most hits filed as activators; 320,000 tested, 2.8% active; AID 485297; also: nearly all actives have a fitted effect of over 60% in size
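Huh7 cells stably carrying a Rab9 promoter-luciferase reporter, 1500 cells per well in OP-MEM I with 10% FBS, treated with compound 24 hours at 37C. Luciferase activity read by luminescence after 10 minutes with Amplite reagent.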
Hits are given with their value; - = inactive; ? = inconclusive; . = no result given; [ ] = another dose, or the depositor's remark. Shown are actives, neighbours in structure and some others; about 9.2% of the full set was active somewhere. Calls follow the shape of the dose curve; as a rule, active = well fitted curve in the direction sought with a large enough effect; inconclusive = small, poorly fitted or top-dose-only effect, or another doubt; inactive = no such curve, though single readings can be large; an effect the other way counts as inactive or inconclusive.

SMILES | NPC1 prom act | SMN2 splice enh | ELG1 repair inh | ELG1 genotoxic | FLuc counter | Rab9 prom act
Cc1cc(Cc2cc(C)c(N)cc2N)c(N)cc1N | . | -[9.22 µM] | . | . | . | .
Cc1ccc(CC(=O)OC(C)C(=O)NC2CCCCC2C)cc1C (stereo not given) | - | . | - | - | - | -
Cc1ccc(NCc2ccccc2-c2nnc(-c3ccccc3Cl)o2)cc1Cl | . | - | . | . | ? | .
CC(/C=N\NC(=O)Cn1cncn1)=C/c1ccc(C(C)C)cc1 | - | . | ? | - | ? | -
CC1(c2nnc(-c3cccc(Cl)c3)o2)CC(c2cccc([N+](=O)[O-])c2)=NO1 (stereo not given) | - | . | ? | - | - | -
O=C(CSc1nc(-c2ccc(Cl)cc2)cs1)Nc1cccc([N+](=O)[O-])c1 | - | - | - | - | 9.53µM | -
COc1ccc(NC(=O)/C=C/c2cccc(C(F)(F)F)c2)cn1 | - | . | 18µM | - | ? | -
COc1cc(/C=C/C(=O)c2ccc(Cl)s2)cc(OC)c1O | - | - | ? | - | ? | -
COC(=O)c1c(-c2ccsc2)sc2ccc(-c3cc(OC)c(OC)c(OC)c3)cc12 | . | . | 9.2µM | - | . | .
COc1ccc(Nc2nc(C(=O)N3CCc4cc(OC)c(OC)cc4C3)cs2)cc1 | - | . | 16µM | - | - | -
CCOC(=O)Cc1csc(NC(=O)c2ccc(C)cc2)n1 | - | . | - | - | 11µM | -
CCCN1Cc2cccc(C(=O)Nc3ccc(C)cc3)c2C1=O | - | - | - | - | - | -
COC(=O)c1sccc1-c1ccc(/C=N/OC(=O)c2cccs2)o1 | - | . | - | - | 5.36µM | -
CCN(CC)C(=O)CSc1nc2ccc(NC(=O)CSc3nnc(COc4ccccc4C)n3C)cc2s1 | - | - | 8.2µM | - | ? | -
COc1ccc(-c2nc(CSCC(=O)NCc3ccc4c(c3)OCO4)c(C)o2)cc1OC | - | - | ? | - | - | -
COc1cc(C(=O)NC(=S)Nc2ccccc2[N+](=O)[O-])cc(OC)c1OC | - | - | 6.5µM | - | - | -
Cc1ccc(C)c(NC(=O)CCc2c(C)nn(-c3ccc(N4CCCC4)nn3)c2C)c1 | . | . | . | . | - | .
CCN(CC(=O)Nc1c(F)cccc1F)C(=O)c1ccc2ncsc2c1 | - | . | - | - | - | -
COc1ccc(-c2cn3c(n2)sc2cc(C(=O)NC(C)C45CC6CC(CC(C6)C4)C5)ccc23)cc1 (stereo not given) | . | . | . | . | - | .
CNC(=S)N/N=C/c1cn(CCOc2ccc(OC)cc2)c2ccccc12 | - | ? | ? | - | 21.3µM | -
Cc1c2c(=O)n(-c3nc4ccccc4s3)nc-2cc(O)n1Cc1ccccc1 | - | . | ? | - | 6.7µM | -
NC(=O)C1CCN(c2nc(-c3ccccc3F)cs2)CC1 | 0.79µM | . | ? | ? | ? | 0.32µM
CCOC(=O)COc1ccccc1C1Nc2ccccc2C(=O)N1c1cccc(Cl)c1 (stereo not given) | ? | 20µM | ? | ? | - | 2.8µM
CCOC(=O)c1cc2ccc3ccccc3c2s1 | ? | ? | ? | ? | 5.36µM | ?
Cc1ccc(C)c2[nH]c(=O)c(CN(Cc3nnnn3C3CCCCC3)CC3CCCO3)cc12 (stereo not given) | - | - | ? | - | - | -
SMILES | NPC1 prom act | SMN2 splice enh | ELG1 repair inh | ELG1 genotoxic | FLuc counter | Rab9 prom act
Cc1ccc(S(=O)(=O)N(C(=O)c2ccncc2)c2ccc(OC(=O)c3ccncc3)c3ccccc23)cc1 | - | - | 18µM | - | ? | -
Cn1c(C(=O)N2CCN(Cc3ccc4c(c3)OCO4)CC2)cc2sccc21 | - | - | ? | - | - | -
CC1(C)Cc2nc3sc(C(=O)NCCO)c(N)c3cc2CO1 | - | ? | ? | - | 27µM | -
O=S(=O)(Nc1ccc(N2CCOCC2)cc1)c1ccc(F)cc1F | - | - | - | - | - | -
CCOc1nc(NCCO)nc(Nc2ccccc2F)n1 | - | - | - | - | - | -
N#C/C(=C\c1ccccc1)C(=O)Nc1nncs1 | - | . | - | - | 19µM | -
N=C1S/C(=C\c2ccc(-c3ccccc3C(=O)O)o2)C(=O)N1c1ccc2c(c1)OCO2 | - | . | - | - | 9.5µM | -
O=C(Nc1ccc(Cl)c(S(=O)(=O)N2CCOCC2)c1)c1cc(-c2ccccn2)nc2ccccc12 | - | - | 18µM | - | - | -
CCn1cc(C(=O)Nc2cccc(C)c2)c(=O)c2ccc(C)nc21 | - | - | - | - | - | -
CC1CCC(CN2C(Nc3ccccc3)=NC[C@@H]2C)CC1 (stereo not given in full) | - | . | - | - | - | -
CCN(C(=O)Cc1c(C(=O)O)n(C)c2ccccc12)c1ccc(F)cc1 | - | - | - | - | ? | -
Cc1cc(C)c(C)c(OCC(=O)O/N=C(\N)c2cccnc2)c1 | - | . | - | - | - | -
N/C(=N\OC(=O)CCn1cccc(C(F)(F)F)c1=O)c1ccc(Cl)cc1 | - | . | ? | - | - | -
CSc1nnc(NC(=O)C23CC4CC(CC(C4)C2)C3)s1 | ? | . | ? | -[9.26 µM] | 24µM | ?
COc1ccc(C(=O)OCC(=O)c2c[nH]c3ccccc23)c(OC)c1 | . | . | ? | - | . | .
CCCCOc1ccc(N=Cc2ccc[nH]2)cc1 | - | . | ? | - | 3.8µM | -
COc1ccc(/C=C/C(=O)c2ccc(OC)cc2OC)c(OC)c1 | - | . | ? | - | 19µM | -
COc1cc(/C=C/c2ccccc2)oc(=O)c1 | . | 8.91µM | . | . | . | .
COc1cc(O)c(C(=O)/C=C/c2ccccc2)c(OC)c1 | - | - | ? | - | 11µM | -
CCOC(=O)c1ccc(NC(=O)CN2C(=O)COc3ccc(Cl)cc32)cc1 | . | - | . | . | ? | .
CCOC(=O)c1sc(NC(=O)Cc2ccc(F)cc2)nc1C | - | - | ? | - | ? | -
COc1ccc(C2CC(c3ccccc3)=NN2C(=O)COC(=O)c2cc(S(=O)(=O)N3CCOCC3)ccc2F)cc1 (stereo not given) | - | - | ? | - | - | -
COc1ccccc1NS(=O)(=O)c1ccc(C(=O)NCCCN2CCOCC2)cc1 | - | . | - | - | - | -
COCc1cc(C)nc2sc(C(=O)Nc3cccc(OC)c3)c(N)c12 | 2.2µM | . | ? | ? | 8.5µM | 3.2µM
COc1ccc(OC)c(CCNC(=O)c2ccc3[nH]c(C)c(C)c3c2)c1 | . | . | . | . | - | .
SMILES | NPC1 prom act | SMN2 splice enh | ELG1 repair inh | ELG1 genotoxic | FLuc counter | Rab9 prom act
COC(=O)C1CCN(C(=O)c2ccc3nc(-c4cccc(OC)c4)oc3c2)CC1 | 1.78µM | . | ? | ? | 21.3µM | 2µM
COc1ccc(C)cc1C1=Nc2ccccc2C1(C)C | - | - | - | - | - | -
S=c1[nH]nc(-c2cccs2)n1/N=C/c1cn(-c2ccccc2)nc1-c1cccs1 | ? | . | ? | ? | 0.675µM | ?
CCCCOC(=O)CCCN1C(=O)/C(=C2\SC(=S)N(CCCC(=O)OCCCC)C2=O)SC1=S | - | . | - | - | - | -
Cc1cc2cc3c(cc2nc1SCc1ccc(C(=O)O)cc1)OCCO3 | - | - | ? | - | 19µM | -
COc1ccccc1-c1cc(C(=O)N2CCOCC2)no1 | ? | . | ? | 2.9µM | 13µM | 2.2µM
